Molecules are shown by their SMILES. Values joined by “and” are separate entries in the source; they are usually repeats but may differ in a detail not shown here. Equal entries are not always repeated. The whole screen tested about 16,000 compounds, of which about 5,700 (36%) were called active. Inconclusive results (about 24%) are left out. The list shows a part of the results. A number with no mark means an inactive call. The call rests on the fitted dose curve; in most records, active means well fitted curve in the direction sought with a large enough effect; inconclusive means small, poorly fitted or top-dose-only effect, or effect the other way; inactive means no such curve, though single readings can be large or run the other way.
On the % scale 0 is the no-effect control and ±100 the full control effect.

Sequence of Cytochrome P450 1A2 (Homo sapiens) (P05177 whole entry, looked up): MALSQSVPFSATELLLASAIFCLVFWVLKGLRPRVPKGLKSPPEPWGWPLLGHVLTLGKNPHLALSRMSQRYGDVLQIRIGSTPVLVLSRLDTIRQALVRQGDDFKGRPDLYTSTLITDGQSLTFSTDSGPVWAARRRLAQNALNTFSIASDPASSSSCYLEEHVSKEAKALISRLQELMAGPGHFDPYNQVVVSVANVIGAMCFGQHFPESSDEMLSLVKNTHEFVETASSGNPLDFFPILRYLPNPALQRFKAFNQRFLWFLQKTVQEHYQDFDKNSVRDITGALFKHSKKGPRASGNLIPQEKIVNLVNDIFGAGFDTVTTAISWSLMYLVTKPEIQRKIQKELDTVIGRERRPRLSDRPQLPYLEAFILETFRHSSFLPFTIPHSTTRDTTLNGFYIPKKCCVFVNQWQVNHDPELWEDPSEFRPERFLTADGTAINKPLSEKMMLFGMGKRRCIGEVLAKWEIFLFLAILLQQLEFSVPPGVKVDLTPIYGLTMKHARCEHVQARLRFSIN

The assay concerns the target Cytochrome P450 1A2 (Homo sapiens) (UniProt P05177). Nature of the assay: Cytochrome panel assay with activity outcomes. The note with it: recombinant CYP, pro-luciferin dealkylation, luminescence, p450-cyp1a2; series mostly up to 57.1 µM; activity, negative = inhibition: at the top concentration.
In the case of `CCCCn1c(NCc2ccccc2NS(=O)(=O)c2ccc(C)cc2)nc2ccccc21`, the “activity, negative = inhibition” value was 4.94%. `Fc1ccc(CSc2nnc(-c3cc4c(s3)-c3ccccc3CC4)o2)cc1`: the AC50 is 2240 nM (active).

Consider `CCN(CC)S(=O)(=O)c1ccc2c3c(cccc13)C(=O)S2`, for which the AC50 was 1260 nM (active). Take `Cc1ccccc1OCCCn1c(=O)sc2ccccc21`: the AC50 is 3160 nM (active). In the case of `CCN(CC(=O)NCc1cccs1)S(=O)(=O)c1ccc(C(C)C)cc1`, the “activity, negative = inhibition” value is -27.2%. As to `Cn1c(N/N=C/c2c[nH]c3ccccc23)nc2ccccc21`, the AC50 is 1000 nM (active).

As to `COc1ccc2[nH]cc(C=O)c2c1`, the AC50 was 7080 nM (active).

On to `NS(=O)(=O)c1ccc(N=Nc2nc3[nH]c(=O)[nH]c(=O)c3[nH]2)cc1`, for which the activity, negative = inhibition is -13.4% [at 11.4 µM]. In the case of `CN1CCN(CC(O)c2ccccc2)CC1` (stereo unspecified), the “activity, negative = inhibition” value is 1.6%.

Consider `O=C(Nc1cccc(F)c1)N1CCC2(CC1)CCN(C(=O)c1cnccn1)CC2`, for which the “activity, negative = inhibition” value is 4.45%. `COc1ccc(-c2cc(C(F)(F)F)nc(NCc3cccnc3)n2)cc1`: the AC50 is 794 nM (active). For `Oc1cccnc1CN1CCCCC1`, the activity, negative = inhibition was -14.4% [at 11.4 µM]. Turning to `COc1ccccc1-c1ccc2ncnc(NCCNC(C)=O)c2c1`, the AC50 is 5010 nM (active). For the compound `O=S(=O)(O)CCCc1cccc2ccccc12`, the “activity, negative = inhibition” value was -16.7% [at 2.29 µM]. With `CCOCC(=O)Nc1cc(-c2cn3cccnc3n2)ccc1C`, the concentration at half-maximal activity (AC50) is 50.1 nM (active).

Turning to `CC1(C)CC(=O)C(C(C#Cc2ccccc2)C2=C(O)CC(C)(C)CC2=O)=C(O)C1`, the “activity, negative = inhibition” value was -28.5%.

Take `CC(C)=CCC/C(C)=C/CO/N=C1/C[C@@H](O)[C@@H](O)[C@@H]2[C@H]3C(=O)N(c4ccc(F)cc4F)C(=O)[C@@H]3CC[C@H]12`: the activity, negative = inhibition was -0.361% [at 11.4 µM]. With `COc1ccc2ccccc2c1/C=C\C(=O)c1ccccc1`, the AC50 was 3160 nM (active). With `COCCn1c(=O)c(CCc2ccccc2)nc2cnc(Oc3ccc(OC)cc3)nc21`, the AC50 was 15800 nM (active).

For `N[C@@H](Cn1ccc(=O)n(Cc2ccccc2C(=O)O)c1=O)C(=O)O`, the AC50 entry is “inactive”. For the compound `O=C(N=NC(=O)c1ccc2c(O)n(C3CCCCC3)c(O)c2c1)c1cccnc1`, the “activity, negative = inhibition” value was 20.1%. For `COCCCN1C(=O)C(=O)/C(=C(/O)c2ccc(OC(C)C)c(C)c2)C1c1ccncc1` (stereo unspecified), the activity, negative = inhibition was 15.5% [at 11.4 µM].

In the case of `CCCCC(=O)Nc1ccc(C)c(O)c1`, the AC50 is 3550 nM (active). For `Cn1c(=O)c(-c2cc(F)cc(F)c2)nc2cncnc21`, the AC50 is 631 nM (active).

Turning to `COc1ccc(-c2nnc(-c3cccnc3)o2)cc1`, the AC50 was 12600 nM (active). Turning to `O=C(O)[C@@H](S)[C@H](S)C(=O)O`, the activity, negative = inhibition is -20.1% [at 11.4 µM]. Regarding `CS(=O)(=O)Nc1cccc(-c2nccc(Nc3ccc(F)cc3)n2)c1`, the AC50 was 126 nM (active).

For the compound `CO[C@@H]1COC(=O)[C@H](C)NC(=O)C/C=C\[C@@H](C)[C@@H](NS(=O)(=O)c2ccc(C)cc2)COC(=O)C/C=C\[C@@H]1C`, the “activity, negative = inhibition” value is -6.59% [at 11.4 µM]. On to `O=C(O)[C@@H]1CCCN1`, for which the activity, negative = inhibition was -12% [at 11.4 µM]. Still for that read-out and setting: in the case of `CN(C)S(=O)(=O)c1ccc(NC(=O)c2cc(F)c(F)cc2Cl)cc1` it was 7.7%. As for `CCN(CC)CCOC(=O)c1c(C)n(C)c2ccc(OC)cc12`, the AC50 is 1410 nM (active). `COc1cccc([C@@H]2Oc3ccc(OC)cc3/C(=N/OC[C@@H](O)COCc3ccco3)[C@@H]2O)c1`: the activity, negative = inhibition was -3.42% [at 11.4 µM].

For `O=c1oc2c(CN3CCOCC3)c(O)ccc2c2ccccc12`, the AC50 was 1260 nM (active).

`CS(=O)(=O)N1CCC[C@@]2(CCN(C(=O)Nc3ccccc3)C2)C1`: the “activity, negative = inhibition” value was -16.3%.

In the case of `CCCCNc1nc(SC)nc2nc[nH]c12`, the concentration at half-maximal activity (AC50) was 316 nM (active).

In the case of `CCC(C(=O)c1ccccc1)N(C(=O)c1ccccc1Cl)N1C(=O)C2C3C=CC(C3)C2C1=O` (stereo unspecified), the “activity, negative = inhibition” value was 4.91%. For the compound `CC(Oc1ccc(Cl)cc1)c1ccnn1S(=O)(=O)c1ccccc1` (stereo unspecified), the AC50 was 15800 nM (active).

As to `CSc1ccc2nnc(-c3cccc(F)c3)n2n1`, the AC50 was 3160 nM (active).

In the case of `COc1cccc(-c2nccc(NCc3cccc(C)c3)n2)c1`, the AC50 was 316 nM (active). With `Cc1nc2cnc(N3CCOCC3)nc2n(C)c1=O`, the AC50 was 6310 nM (active). As for `COC(=O)[C@@H]1O[C@@H](SCCN)[C@@H](O)[C@H](O)[C@H]1O`, the activity, negative = inhibition is 10.2% [at 2.29 µM]. `Cc1ccc(S(=O)(=O)N[C@H]2COC(=O)CC=C[C@@H](C)[C@H]3C=C[C@H](O)[C@@H](COC(=O)CC=C[C@H]2C)O3)cc1`: the activity, negative = inhibition was -8.39% [at 11.4 µM] and -5.02% [at 11.4 µM]. Take `CC(C)(N=NC(C)(C)C(=N)N)C(=N)N`: the “activity, negative = inhibition” value is -4.86% [at 11.4 µM]. Consider `CC(=O)N1CCN(S(=O)(=O)c2ccccc2)C1c1ccccc1` (stereo unspecified), for which the “activity, negative = inhibition” value is 5.89%. As for `COc1cccc(-c2nc(NCc3ccccc3OC)c3ccccc3n2)c1`, the AC50 is 631 nM (active).

Consider `O=C(Nc1cccnc1)c1ccc(COc2cc(Cl)ccc2Cl)o1`, for which the AC50 was 794 nM (active).

The values are drawn from PubChem BioAssay AID1851 (National Center for Advancing Translational Sciences (NCATS), 2009).
